# Results as given in PMC11062922 (Nature Chemical Biology, 2023).
# Where two headings read alike, the source gives them in different places.
# What was measured:
# Set-up in all cases: species or system human, MV4-11 + K-562 + COLO205 + SK-N-BE2 + OVCAR-8
# EGFR = conditions: read-out: apparent Kd, n = 1
# EPHA1 = conditions: read-out: apparent Kd; compound concentrations: 100 nM and 1000 nM (sheet 'Samples'), CATDS: 4.2699834629257603E-2; n = 1
# FLT3 = conditions: read-out: apparent Kd, compound concentrations: 100 nM and 1000 nM (sheet 'Samples'), n = 1
# FRK = conditions: read-out: apparent Kd, compound concentrations: 100 nM and 1000 nM (sheet 'Samples'), n = 1
# LYN = conditions: read-out: apparent Kd, compound concentrations: 100 nM and 1000 nM (sheet 'Samples'), n = 1
# MAP2K5 = conditions: read-out: apparent Kd, compound concentrations: 100 nM and 1000 nM (sheet 'Samples'), n = 1
# SRC = conditions: read-out: apparent Kd; compound concentrations: 100 nM and 1000 nM (sheet 'Samples'), CATDS: 4.7577990075445997E-2; n = 1
# TNK2 = conditions: read-out: apparent Kd; compound concentrations: 100 nM and 1000 nM (sheet 'Samples'), CATDS: 4.3541420759690502E-2; n = 1
# GSK3A = conditions: read-out: apparent Kd, compound concentrations: 100 nM and 1000 nM (sheet 'Samples'), n = 1
# GSK3B = conditions: read-out: apparent Kd, compound concentrations: 100 nM and 1000 nM (sheet 'Samples'), n = 1
# DYRK1A = conditions: read-out: apparent Kd; compound concentrations:100 nM and 1000 nM (sheet 'Samples'); n = 1
# CDK16 = conditions: read-out: apparent Kd, n = 1
# CDKL5 = conditions: read-out: apparent Kd; compound concentrations:100 nM and 1000 nM (sheet 'Samples'); n = 1
# DDR1 = conditions: read-out: apparent Kd, n = 1
# ACVR1B = conditions: read-out: apparent Kd, n = 1
# ACAD11 = conditions: read-out: apparent Kd, n = 1
# [1] = compound concentrations:100 nM and 1000 nM (sheet 'Samples')
compound,measurement,setting,value
CN1CCN(Cc2ccc(-c3ccc4c(Nc5ccc(Oc6ccccn6)cc5)ccnc4c3)o2)CC1 [GW567140X],potency estimated from few doses,"EGFR; compound concentrations: 100 nM and 1000 nM (sheet 'Samples'), CATDS: 3.6910458353503803E-2",1180 nM
same,potency estimated from few doses,EPHA1,760 nM
same,potency estimated from few doses,FLT3; CATDS: 5.7646545219248203E-2,368 nM
same,potency estimated from few doses,FRK; CATDS: 3.6217931786021701E-2,1260 nM
same,potency estimated from few doses,LYN; CATDS: 3.5611600643533602E-2,1330 nM
same,potency estimated from few doses,MAP2K5; CATDS: 0.16913978514831801,58.2 nM
same,potency estimated from few doses,SRC,573 nM
same,potency estimated from few doses,TNK2,720 nM
Cn1cc(C2=C(c3cn(CCCN/C(N)=N/[N+](=O)[O-])c4ccccc34)C(=O)NC2=O)c2ccccc21 [RO0318161-000],potency estimated from few doses,GSK3A; CATDS: 0.30578210093767899,1280 nM
CC(=O)Nc1ccc2c(C3=C(c4cn(C)c5ccccc45)C(=O)NC3=O)cn(C)c2c1 [RO0317596-000],potency estimated from few doses,GSK3A; CATDS: 0.16934615909466,626 nM
same,potency estimated from few doses,GSK3B; CATDS: 0.12883781394947599,1100 nM
CCS(=O)(=O)c1ccc(OC)c(Nc2ncc(-c3cccc(F)c3)o2)c1 [GW621970X_KCGS],potency estimated from few doses,DYRK1A,1660 nM
COc1cc(F)c(F)c(F)c1C(=O)c1cnc(NC2CCN(S(C)(=O)=O)CC2)nc1N [RO4600703-000],potency estimated from few doses,CDK16; [1],51 nM
Cc1[nH]nc2c1N=C(c1ccccc1Cl)c1cc([N+](=O)[O-])ccc1N2 [RO0274406-000],potency estimated from few doses,GSK3A; CATDS: 0.10002413728449901,504 nM
same,potency estimated from few doses,GSK3B; CATDS: 0.102894851356177,472 nM
COc1ccc(C2=C(c3cn(C)c4ccccc34)C(=O)NC2=O)cc1OC [RO3206363-000],potency estimated from few doses,GSK3A; CATDS: 4.8098017287816999E-2,503 nM
same,potency estimated from few doses,GSK3B; CATDS: 4.2103313064090798E-2,722 nM
Clc1ccc(-c2nn3ncccc3c2-c2ccnc(Nc3ccccc3)n2)cc1 [GW829055X],potency estimated from few doses,LYN; CATDS: 3.75888213105793E-2,1350 nM
O=C1Nc2ccc(F)cc2/C1=C/c1ccc[nH]1 [RO0272148-000],potency estimated from few doses,FLT3; CATDS: 0.86450810261160804,98.5 nM
Nc1c(C(=O)c2ccccc2)cnn1-c1ccc(F)cc1 [RO1151246-000],potency estimated from few doses,CDKL5,997 nM
Fc1ccc(-c2ncn(C3CCNCC3)c2-c2ccnc(Oc3ccc4c(c3)OCO4)n2)cc1 [SB-250715],potency estimated from few doses,CDK16; [1],2360 nM
Fc1cccc(COc2ccc(Nc3ncncc3C#Cc3ccccc3)cc2Cl)c1 [GW651576X],potency estimated from few doses,"EGFR; compound concentrations: 100 nM and 1000 nM (sheet 'Samples'), CATDS: 8.85764063435832E-2",663 nM
Cc1ccc(-n2nc(C(C)(C)C)cc2NC(=O)Nc2ccc(OCCN3CCOCC3)cc2)cc1 [BIRB0876BS],potency estimated from few doses,DDR1; [1],607 nM
Cl.Fc1cccc(COc2ccc(Nc3ncnc4cc(-c5ccc[nH]5)sc34)cc2Cl)c1 [GW693881A],potency estimated from few doses,"EGFR; compound concentrations: 100 nM and 1000 nM (sheet 'Samples'), CATDS: 0.260445959414705",495 nM
COc1ccc(-c2nn3ncccc3c2-c2ccnc(Nc3ccc4c(c3)OCCO4)n2)cc1 [GW827106X],potency estimated from few doses,"ACVR1B; compound concentrations: 100 nM and 1000 nM (sheet 'Samples'), CATDS: 6.5023219002079705E-2",849 nM
same,potency estimated from few doses,"DDR1; compound concentrations: 100 nM and 1000 nM (sheet 'Samples'), CATDS: 9.2725066561010094E-2",461 nM
COc1cc(N2CCN(C(C)C)CC2)ccc1Nc1nc(Nc2cccc(F)c2C(=O)O)c2cc[nH]c2n1 [GSK1819799A],potency estimated from few doses,FRK; CATDS: 5.2265489654336902E-2,1130 nM
COc1cc2ncn(-c3cc(O[C@H](C)c4ccccc4Cl)c(C(N)=O)s3)c2cc1OC [GSK237701A],potency estimated from few doses,ACAD11; [1],756 nM
Cc1ccc(NC(=O)Nc2ccccc2)cc1-c1ccc(C(=O)Nc2ccncc2)cc1 [GSK1398471A],potency estimated from few doses,MAP2K5; CATDS: 9.4548103744077197E-2,2350 nM
Cn1cc(C2=C(c3ccccc3[N+](=O)[O-])C(=O)NC2=O)c2ccccc21 [RO0317753-000],potency estimated from few doses,"CDK16; compound concentrations: 100 nM and 1000 nM (sheet 'Samples'), CATDS: 7.8370889513180206E-2",1340 nM
same,potency estimated from few doses,GSK3A; CATDS: 0.31381008714401198,26.1 nM
same,potency estimated from few doses,GSK3B; CATDS: 0.304149371612502,27.6 nM
COc1ccccc1C(=O)c1cnc(NC2CCN(S(C)(=O)=O)CC2)nc1N [RO4514610-000],potency estimated from few doses,CDK16; [1],721 nM
COc1ccc(-c2ccncc2)cc1C(N)=O [GSK605714A],potency estimated from few doses,"ACAD11; compound concentrations: 100 nM and 1000 nM (sheet 'Samples'), CATDS: 0.66413142428119099",619 nM
Cl.Oc1ccc2ncnc(Nc3ccc(OCc4ccccc4)cc3)c2c1 [GI262866A],potency estimated from few doses,EGFR; [1],106 nM
Cn1cc(C2=C(c3cn(CCCCCO)c4ccccc34)C(=O)NC2=O)c2ccccc21 [RO0318053-000],potency estimated from few doses,GSK3A; CATDS: 0.11270550310053699,467 nM
same,potency estimated from few doses,GSK3B; CATDS: 0.11014328392113699,504 nM
CN(C(=O)c1ccc(-c2cc(-c3c[nH]nc3-c3ccccn3)ccn2)cc1)C1CCOCC1 [GW810083X],potency estimated from few doses,ACVR1B; [1],788 nM
